Only some compounds are listed: those with a hit (about 19% of all), similar ones and a draw of the others.
TDP1 cell noCPT – qHTS for Inhibitors of human tyrosyl-DNA phosphodiesterase 1 (TDP1): qHTS in cells in absence of CPT; DT40 Tdp1-/- hTDP1 cells, no CPT, ATP luminescence, 48 h; Potency, µM (titrated, usually from 46.2 µM), for the others: at the top dose activity change, negative = growth inhibition, hits mostly inhibitors; 420,000 compounds, 15% hits; AID 686978, 2013; note: nearly all actives have a fitted effect of over 55% in size
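Growth of hTDP1-complemented DT40 Tdp1-knockout cells is measured by ATP luminescence after at least 48 hr compound exposure at 37 °C, with DMSO substituting for the 20 nM CPT used in the parallel screen.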
TDP1 cell CPT – DT40-hTDP1 cell growth loss with CPT | chicken DT40 Tdp1-/-;hTDP1 cells + 20 nM CPT, ATP luminescence, 48 h | Potency, µM (highest dose often 46.2 µM), without a hit: at the highest dose activity change, negative = growth inhibition, actives largely listed as inhibitors | 420,000 compounds, 12% hits | AID 686979; note: nearly all actives have a fitted effect of over 55% in size
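Chicken DT40 Tdp1-/- cells complemented with human TDP1, 400 cells/well, exposed to compounds plus 20 nM camptothecin for at least 48 h at 37 C; viability read as ATP content by CellTiter-Glo luminescence.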
HT1080NT lethal – kills 2HG-producing HT-1080-NT fibrosarcoma cells; HT-1080-NT fibrosarcoma viability, CellTiter-Glo ATP luminescence, 48 h; Potency, µM (doses to about 46.1 µM), for the others: at the highest dose activity, negative = less viability, most hits filed as cytotoxic; 360,000 compounds, 1.6% hits; AID 686970;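 note: NT is the 2HG producing partner of a matched IDH1 knockdown line; 0% = DMSO-treated cells and -100% = media-only wells without cells; nearly all actives have a fitted effect of over 55% in size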
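HT-1080-NT fibrosarcoma cells (2HG-overproducing), 750 cells/well in RPMI with 5% FBS, dosed after 2 h and incubated 48 h at 37C. CellTiter-Glo luminescence normalized to DMSO and no-cell wells; concentration-response curves fitted and classed.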
KB-V1 MDR tox – kills drug-selected multidrug resistant KB-V1 cells. KB-V1 MDR cells viability, CellTiter-Glo, 72 h. Potency, µM (top dose mostly 46.1 µM), usual class: cytotoxic. 400,000 compounds, 3.4% hits. AID 1347076; note: nearly all actives have a fitted effect of over 60% in size
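qHTS viability screen in drug-selected KB-V1 MDR cells: 72 h compound treatment at 37 degrees C, ATP luminescence end point.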
KB-3-1 cytotox – kills parental KB-3-1 adenocarcinoma cells; KB-3-1 viability, CellTiter-Glo ATP luminescence, 72 h; Potency, µM (series often up to 46.1 µM), usual class: cytotoxic; 400,000 compounds, 1.4% hits; note: nearly all actives have a fitted effect of over 60% in size
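KB-3-1 cells, DMEM (no phenol red) + 10% FBS; compound by pin transfer, 72 h, 37 °C. Readout: CellTiter-Glo luminescence after 10 min. Data normalized, curve-fitted.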
HT1080 IDH1KD tx – kills HT-1080 cells with IDH1 knockdown; 360,000 compounds, 2% hits; Potency, µM (top dose mostly 46.1 µM), for inactives: at the top dose activity, negative = toxicity, most hits filed as cytotoxic; HT-1080 IDH1 knockdown viability, ATP luminescence, 48 h; AID 686971;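 note: 0% = DMSO wells and -100% = cell-free medium wells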
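Using the IDH1-knockdown HT-1080 line run in the same batch and compound series as the NT line, viability after 48 h at 37 °C was determined by CellTiter-Glo luminescence and expressed as % activity.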
Starred values were filed as active, the others as inactive; i = inactive; ? = inconclusive; . = no result shown. Calls come from the whole dose curve; as a rule, active = well fitted curve in the direction sought with a large enough effect; inconclusive = small, poorly fitted or top-dose-only effect, or another doubt; inactive = no such curve, though single readings can be large; an effect the other way counts as inactive or inconclusive. Unless noted, % is set by controls: 0 for no effect and ±100 for the full control effect; potency is the fitted concentration of half-maximal effect.

SMILES | TDP1 cell noCPT | TDP1 cell CPT | HT1080NT lethal | KB-V1 MDR tox | KB-3-1 cytotox | HT1080 IDH1KD tx
COC(=O)C1=C(C)NC(=O)NC1c1cn(-c2ccccc2)nc1-c1cccs1 (stereo not drawn) | -14% | ? | -7% | i | i | -16%
O=C(Nc1nc(-c2ccco2)cs1)c1ccccc1 | ? | 13µM* | 2% | i | i | 0%
COc1ccc(CNC(=O)c2cc3c(s2)-c2c(C)cccc2OC3)cc1 | -6% | -8% | . | i | i | .
O=C(CSc1ccc([N+](=O)[O-])cc1)Nc1cccc(S(=O)(=O)Nc2ccccc2F)c1 | ? | 9.2µM* | -17% | i | i | -16%
COc1ccc(Nc2c(-c3cc4ccccc4o3)nc3nc(C)cc(C)n23)cc1 | ? | ? | -15% | ? | i | -12%
COCCNC(=O)c1ccc(CSc2nc3ccncc3n2Cc2ccccc2)cc1 | -24% | -3% | . | ? | i | .
Cc1cc(CC(=O)O)c(C)n1-c1ccc(Cl)cc1 | ? | -15% | . | . | . | .
CN(C)CC1CCC/C(=C\c2ccc(OC(=O)/C=C/c3ccc(Cl)c(Cl)c3)cc2)C1=O (stereo not drawn) | 0.92µM* | 0.73µM* | 2% | ? | ? | -2%
COc1ccc(C(=O)Nc2cccc(-c3cn4ccsc4n3)c2)c(OC)c1 | 6.5µM* | 5.2µM* | . | . | . | .
CCOc1cc(C=O)ccc1OS(=O)(=O)c1ccc(NC(C)=O)cc1 | 18µM* | ? | -13% | i | i | -16%
COC(=O)c1cc(=O)n(Cc2ccco2)c(=Nc2ccc(F)c(Cl)c2)s1 | 13µM* | 16µM* | ? | ? | 18µM* | ?
COc1ccc(-c2ccc(=O)[nH]n2)cc1 | -2% | -2% | 13% | 1.8µM* | i | -2%
CCOc1ccccc1CNC(=O)CCCn1c(=O)c2cccn2c2ccc(F)cc21 | 12µM* | ? | . | . | . | .
COc1cccc(N2CC(NC(=O)c3cccs3)CC2=O)c1 (stereo not drawn) | -8% | 3% | . | . | . | .
Cc1ccc2c(c1)[C@H]1[C@H](CO2)[C@H](c2ccccc2)[C@]2(C)C(=O)Nc3cc(Cl)ccc3C(=O)N12 | 21µM* | ? | ? | ? | ? | ?
O=S(=O)(Nc1ccccc1N1CCOCC1)c1c(F)cc(F)cc1Br | -31% | -17% | 5% | ? | i | 12%
O=C(Nc1cccnc1)c1cc(-c2ccccc2)on1 | -25% | -21% | -3% | i | i | -16%
O=C(CCCn1c(=S)[nH]c2ccccc2c1=O)N1CCN(c2cccc(Cl)c2)CC1 | 18µM* | 16µM* | -1% | i | i | -5%
CC1CCN(S(=O)(=O)c2ccc3c(ccc(=O)n3CC(=O)NCc3ccccc3)c2)CC1 | ? | -29% | . | i | i | .
Fc1cc2[nH]c(=S)[nH]c2cc1Cl | -5% | 5% | -1% | 3.7µM* | 8.2µM* | 1%
Cc1cc(/C=N/n2cnnc2)c(C)n1-c1ccc2c(c1)OCO2 | -23% | ? | -2% | 5.2µM* | i | -16%
O=C(Nc1ccc(Cl)cc1)c1ccc2c(c1)N(Cc1ccccc1)CCS2 | ? | 15µM* | . | i | i | .
CC(=O)N1CCN(C(=O)c2ccc(Cl)c(S(=O)(=O)N3CCc4ccccc43)c2)CC1 | ? | -27% | -6% | i | i | 3%
COc1ccc(NC(=O)CCCn2c(=O)c3sccc3n(Cc3ccc(C)cc3)c2=O)cc1 | ? | -25% | -12% | i | i | -21%
COc1ccc(NC(=O)CC2Oc3ccc(C)cc3NC2=O)cc1Cl (stereo not drawn) | -23% | -5% | . | . | . | .
SMILES | TDP1 cell noCPT | TDP1 cell CPT | HT1080NT lethal | KB-V1 MDR tox | KB-3-1 cytotox | HT1080 IDH1KD tx
CCOC(=O)C1C(=O)C=C(c2ccc([N+](=O)[O-])cc2)CC1c1ccccc1 (stereo not drawn) | -23% | -22% | -19% | i | i | -16%
CCC1CN(C(=O)Nc2ccccc2C(F)(F)F)c2ccccc2S1 (stereo not drawn) | 3% | -10% | . | i | i | .
CSc1nc2ccccc2cc1/C=C(\C#N)c1cccc(Cl)c1 | ? | ? | 4.6µM* | ? | 21µM* | 4.6µM*
CS(=O)(=O)N(CC(O)CON=C1c2ccccc2-c2ccccc21)c1ccc(F)cc1 (stereo not drawn) | ? | -22% | ? | i | i | ?
O=C(Nc1cc(-c2ccccc2)cs1)c1ccco1 | 15µM* | ? | -7% | i | i | -10%
O=C(Cn1cnc2c(OCc3ccccc3)ncnc21)NCc1ccc2[nH]ccc2c1 | 16µM* | ? | 2% | i | ? | 5%
COc1ccc(S(=O)(=O)NCc2ccc3c(c2)CCN3C(C)=O)cc1OC | ? | -29% | . | . | . | .
O=C1C=C(c2c(O)ccc3ccccc23)c2ccccc2C1=O | 1.2µM* | 1.2µM* | 7.3µM* | i | ? | ?
CN(C)c1ccc(C(C(=O)NCc2ccccc2)N(Cc2ccco2)C(=O)c2snc(C(N)=O)c2N)cc1 (stereo not drawn) | 8.2µM* | 15µM* | -27% | ? | ? | ?
CCc1nc(SCC(=O)O)c(C#N)cc1C | 3% | 4% | 13% | i | i | 11%
Cc1c(C)c(C)c(S(=O)(=O)NCCC(=O)N2CCN(Cc3ccc(C#N)cc3)CC2)c(C)c1C | 8.2µM* | 16µM* | -9% | ? | ? | -9%
O=C(COc1ccccc1)Nc1ccccc1C(=O)OCc1cc(=O)n2nc(C3CC3)sc2n1 | ? | -3% | . | i | i | .
CCC(CC)c1nnc(NC(=O)CCS(=O)(=O)Cc2ccccc2)s1 | 15µM* | ? | ? | i | i | -19%
ClC(=C\c1ccccc1)/C=N/N1CCN(c2ccccn2)CC1 | ? | ? | 4% | 18µM* | i | 8%
Cc1ccc(CC(=O)Nc2nc3ccccc3[nH]2)cc1C | 1.8µM* | 3.5µM* | ? | i | i | -18%

Screening data (PubChem)
